“And” between values parts separate entries of the source, which are not always exact repeats. Identical values can stand only once. About 780 (0.94%) of roughly 83,000 compounds were called active.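 The calls were made as follows: active = mean inhibition of at least 50% with a set share of replicates also reaching that level; inconclusive = no clear call, values can overlap the other calls; inactive = the rest.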 The sample as a whole holds a higher share of actives than the screen did. Some compounds were tested as several samples or in several runs, with calls that do not always agree.
Assay: inhibitors of CD40-induced NF-kB signaling, primary screen, BL2 cells, luciferase reporter, single point (AID 1053188);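 also: 0% = neutral control wells and 100% = IKK inhibitor VII at 50 µM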
Details: CD40L-induced, 4 h, stronger effect = higher value; at 10 µM unless noted

| Structure (SMILES) | inhibition |
| --- | --- |
| CC(C)NC(=O)N(C)C[C@H]1OCc2ccccc2-c2c(n(C)c3ccccc23)C(=O)N([C@H](C)CO)C[C@@H]1C | -3.58% (inactive) |
| CCn1cc(-c2cc(C(=O)O)on2)c(C)n1 | 8.77% (inactive) |
| O=C(Nc1cccc(C(F)(F)F)c1)c1cnccn1 | -0.813% (inactive) |
| CC(C)NC(=O)N1[C@H](C#N)[C@H](c2ccc(C#CC3CCCCC3)cc2)[C@H]1CO | 52.1% (active) |
| CC(C)C[C@H](NC(=O)Nc1cccc(C(F)(F)F)c1)C(=O)O | 17.4% (inactive) |
| Cc1ccc(-c2ccccc2[C@H]2[C@@H](C#N)N(c3ncc(-c4ccccc4)s3)[C@@H]2CO)cc1 | 50.1% [at 25 µM] (active) |
| O=C(NC(=O)c1ccccc1)NC(=O)c1ccccc1 | -13.8% (inactive) |
| C/C=C/c1ccc(C2[C@H]3CNC[C@@H]2N3Cc2cccc(OC)c2)cc1 (stereo partly specified) | -2.62% (inactive) and -20.4% (active) |
| N#C[C@@H]1N[C@H](CO)[C@@H]1c1ccc(/C=C/c2ccccc2)cc1 | -33.7% [at 25 µM] (inactive) |
| O=C1COc2ccc(C(=O)COC(=O)c3ccccc3Cl)cc2N1 | -59.8% (inactive) |
| CCc1noc(C)c1C(=O)N1CCN(S(=O)(=O)c2cccc(C(F)(F)F)c2)CC1 | 1.62% (inactive) |
| CN(c1nc2ccccc2n2c(-c3ccco3)nnc12)S(=O)(=O)c1ccccc1 | 1.82% (inactive) |
| Cc1ccc(OCCCC(=O)Nc2ccc3c(c2)OCCO3)cc1 | 8.39% (inactive) |
| O=C(Nc1ccc2c(c1)OCCO2)C1CCCN(c2ncccn2)C1 (stereo unspecified) | -6.73% (inactive) |
| CCC(=O)Nc1nnc(S(=O)(=O)N2CCCc3ccccc32)s1 | 5.48% (inactive) |
| NC(c1csc(NC(=O)Nc2cccc(C(F)(F)F)c2)n1)C1CCCCC1 (stereo unspecified) | 76.7% (active) |
| Cc1cc(C(=O)COC(=O)CNC(=O)c2ccc(F)cc2)c(C)n1Cc1ccco1 | 29.3% (inactive) |
| CC1(C(=O)O)CCCN(C(=O)/C=C/c2ccccc2)C1 (stereo unspecified) | 4.26% (inactive) |
| CCN1CC(CN(C)Cc2nc(-c3ccc(Cl)cc3)no2)CC1=O (stereo unspecified) | 2.41% (inactive) |
| COc1ccc(CNC(=O)CN2CCC(n3nnc4cc(F)ccc43)CC2)cc1 | -0.322% (inactive) |
| CSCCC(NC(=O)c1ccco1)C(=O)NCCc1ccc(F)cc1 (stereo unspecified) | 0.567% (inactive) |
| CC(C)(Oc1ccc(Cl)cc1)C(=O)OCC(=O)NCCc1ccc(S(N)(=O)=O)cc1 | 11.6% (inactive) |
| NC(c1ccccc1)c1csc(NC(=O)Nc2cccc(C(F)(F)F)c2)n1 (stereo unspecified) | 75% (active) |
| COc1ccc2c3c(n(C)c2c1)[C@H](CO)N(C(C)=O)CC31CN(Cc2ccc(Cl)cc2)C1 | 68% [at 25 µM] (active) |
| c1c2c(cc3sc(N4CCCCC4)nc13)OCCO2 | 99.7% (active) |
| CS(=O)(=O)Nc1ccc2c(c1)[C@H]1C[C@@H](CC(=O)NCCc3ccccc3)O[C@@H](CO)[C@H]1O2 | -1.64% [at 25 µM] (inactive) |

| Structure (SMILES) | inhibition |
| --- | --- |
| CC1CCCN(C(=O)c2cc(-c3ccco3)nc3ccccc23)C1 (stereo unspecified) | -1.36% (inactive) |
| CCOC(=O)C1(C)NC(c2ccco2)C2C(=O)N(c3ccccc3)C(=O)C21 (stereo unspecified) | -6.84% (inactive) |
| COc1ccc(S(=O)(=O)NCCc2c[nH]c3ccccc23)cc1OC | 6.21% (inactive) |
| O=C(C1CCCCC1)N1C[C@@H]2N[C@H](C1)C2c1ccc(-c2cccc(F)c2)cc1 (stereo partly specified) | 26.1% (inactive) and -22.9% (inactive) |
| O=C(NC1=CC(=O)c2ccccc2C1=O)c1ccccc1 | 97.7% (active) |
| Cn1c(N)cc(-c2ccc(F)cc2)c(C#N)c1=O | 4.59% (inactive) |
| CCCN1[C@H](CO)[C@H](c2ccc(C#CC3CCCCC3)cc2)[C@@H]1CNC(=O)C1CC1 | -8.21% [at 25 µM] (inactive) |
| Cc1ccnc(Nc2nc3ccccc3s2)n1 | -62.3% (inactive) |
| C/C=C/c1ccc(C2[C@H]3CNC[C@@H]2N3Cc2cccc(F)c2)cc1 (stereo partly specified) | 0.374% (inactive) and -2.51% (inactive) |
| C[C@H]1CN([C@@H](C)CO)C(=O)c2cc(C#CC3(O)CCCC3)cnc2O[C@@H]1CN(C)C(=O)Cc1ccccc1 | -19.3% [at 25 µM] (inactive) |
| O=C(COC(=O)c1ccncc1)Nc1ccc2c(c1)OCO2 | -1.31% (inactive) |
| COCC(=O)N1CC2(CN(S(C)(=O)=O)C2)c2c(n(C)c3cc(OC)ccc23)[C@@H]1CO | 2.58% [at 25 µM] (inactive) |
| COc1ccc(C#Cc2ccc([C@@H]3[C@@H](CO)N4CCCCN(C(=O)c5ccncc5)C[C@@H]34)cc2)cc1 | -18.8% [at 25 µM] (inactive) |
| COC(=O)Cc1c(-c2[nH]c3ccccc3c2CC(=O)OC)[nH]c2ccccc12 | -13.2% (inactive) |
| CCCC#Cc1ccc([C@@H]2[C@@H](C#N)N(C(=O)C3CCCC3)[C@@H]2CO)cc1 | 4.81% (inactive) |
| Cc1nc2cc3c(cc2s1)OCO3 | 3.54% (inactive) |
| COc1cc(C(=O)CCc2ccc3c(c2)OCO3)cc(OC)c1OC | 1.79% (inactive) |
| O=C(Cc1ccccn1)N1CC(=O)N2[C@H](CO)[C@@H](c3ccc(C#CC4CCCC4)cc3)[C@H]2C1 | -16.2% (inactive) |
| CCOc1ccc(C(=O)CCN2CCOCC2)cc1 | 3.31% (inactive) |
| COc1ccc(S(=O)(=O)N2CCOCC2)cc1NC(=O)CSc1cc(C)ccc1C | 2.01% (inactive) |
| C/C=C/c1ccc(OCC(O)CN2CCCCCCC2)c(OC)c1 (stereo unspecified) | 0.219% (inactive) |
| CCOc1ccc(S(=O)(=O)N2CCC(C(=O)OCc3ccc(OC)cc3)CC2)cc1 | 0.411% (inactive) |
| CC(=O)Nc1cccc(C(=O)OCC(=O)NCc2cc(C)c(O)c(C)c2)c1 | -53.4% (inactive) |
| O=C(Oc1ccc(-c2nc(-c3ccccn3)no2)cc1)c1ccccc1 | 49.6% (active) |
| Cc1ccc(S(=O)(=O)NCCC(=O)NCc2ccc(Cl)cc2)cc1C | 0.373% (inactive) |

— PubChem BioAssay AID1053188 (Broad Institute, 2014)
